Data on 68 molecules can be found in PubChem BioAssay AID2289 (National Center for Advancing Translational Sciences (NCATS), 2010).

The whole screen tested about 340,000 compounds, of which about 3,300 (0.97%) were called active. About 9% were inconclusive and are not listed. Calls follow the shape of the dose curve; as a rule, active = well fitted inhibition curve with a large enough effect; inconclusive = small, poorly fitted or top-dose-only effect, or effect the other way; inactive = flat fitted curve, though single readings scatter. This is one part of the list.
Potency is read from the fitted curve at half-maximal effect.

A short description of the experiment: qHTS Assay for Modulators of miRNAs and/or Inhibitors of miR-21. Also: nearly all actives have a fitted effect of over 55% in size. The settings on record: HeLa miR-21-FLuc reporter, luciferase luminescence, 48 h; actives lower the signal. An outline of the steps: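 HeLa cells endogenously expressing miR-21, stably carrying CMV-driven firefly luciferase with a downstream miR-21 binding site, 2000 cells/well. Titrations up to approximately 40 uM, 48 hours; luciferase luminescence read.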
On the technique in general: qHTS replaces the single test concentration by a dilution series.
Take `CCOc1ccc(CNC(=O)c2ccc(NC(=O)c3nsc4ccccc34)cc2)cc1`: the Potency was 1.85 µM (active).
The value for `Cc1cc(=O)[nH]c(N/N=C/c2cc(C)n(-c3ccccc3)c2C)n1` was 3.29 µM (active).
The value for `CC(=O)Cn1nnc2sc(-c3ccccc3)cc2c1=O` was 1.85 µM (active); that for `O=C(Nc1ccc(-c2nc3ccccc3s2)c(O)c1)C1=COCCO1` was 0.261 µM (active).
The value for `CC(C)(C)c1ccc(C(=O)Nc2ccccc2Cl)cc1` was 0.826 µM (active); that for `COc1ccc(-c2noc(-c3ccco3)n2)cc1OC` was 1.65 µM (active).
Turning to `Cc1nc2ccc(NC(=O)c3cccs3)cc2s1`, the Potency was 3.69 µM (active).
Under `Cc1ccc(/C=N\Nc2cn[nH]c(=O)c2Cl)cc1` stands 14.7 µM (active); under `CCOC(=O)CCSc1nc(C)c2cc(C)ccc2n1`, 10.4 µM (active).
The value for `Cn1c(SCc2ccc(C#N)cc2Cl)nc2ccccc21` was 4.65 µM (active).
Under `O=C(COc1ccc2c(c1)OCO2)Nc1ccc(Cl)cn1` stands 2.07 µM (active); under `O=C(NCC1CCCO1)c1cc(-c2ccccc2)on1` (stereo not drawn), 7.36 µM (active); under `CC(=O)C(C)Oc1ccc2c3c(c(=O)oc2c1C)CCCC3` (stereo not drawn), 16.5 µM (active).
Regarding `Cc1ccccc1Nc1nc(N)nc(COC(=O)c2ccccc2)n1`, the Potency was 13.1 µM (active).
Turning to `Cc1nc2ccc(NC(=O)c3cc(Cl)ccn3)cc2s1`, the Potency is 0.369 µM (active).
With `COc1ccc(-c2nc(-c3ccncc3)no2)cc1OC`, the Potency is 4.65 µM (active).
Under `COc1ccc(CNc2ncccc2[N+](=O)[O-])cc1` stands 18.5 µM (active); under `C=CCC(CC(O)COCCC)C(=O)NNC(=S)Nc1ccccc1` (stereo not drawn), 13.1 µM (active); under `CCOC(=O)CCSc1nc(C)c2cc(OC)ccc2n1`, 8.26 µM (active).
Under `COc1ccc(CNC(=O)CN2C(=O)CC(c3ccc(C)c(C)c3)=Nc3ccccc32)cc1` stands 11.7 µM (active); under `COc1ccc(-c2nc(-c3cccc(C)c3)no2)cc1OC`, 2.93 µM (active); under `Cc1ccc(-c2nnc(CCC(=O)NCC3C4CC5CC(C4)CC3C5)o2)s1` (stereo not drawn), 14.7 µM (active).
Under `O=C(CCN1C(=O)S/C(=C\C=C\c2ccccc2)C1=O)Nc1ccc(O)cc1` stands 9.27 µM (active); under `COC(=O)c1ccc(CSC2=NCCS2)cc1`, 4.65 µM (active).
Regarding `O=C(N/N=C/c1ccncc1)c1cccs1`, the Potency was 5.21 µM (active).
The value for `Cc1ccc(C2=NN(S(C)(=O)=O)C(c3ccc4c(c3)OCO4)C2)cc1` (stereo not drawn) was 0.521 µM (active).
With `O=C(Nc1cccnc1Cl)c1cc(-c2ccccc2O)on1`, the Potency was 2.61 µM (active).
The value for `CCOC(=O)c1cc(C(=O)Nc2cccc(C)c2)nn1C` was 1.31 µM (active).
Under `Nc1ccc2nc(-c3ccc(Cl)cc3)[nH]c2c1` stands 6.56 µM (active).
Under `Cc1ccc(/C=N/N=C/c2ccc(C)s2)s1` stands 0.927 µM (active); under `Cc1occc1C(=O)N/N=C/c1ccc(-c2ccccc2)cc1`, 0.147 µM (active).
Turning to `CCOC(=O)c1cc(C(=O)Nc2ccccc2F)nn1C`, the Potency was 1.85 µM (active).
As for `Cc1nc2ccc(NC(=O)N(C)c3ccccc3)cc2s1`, the Potency was 9.27 µM (active).
The value for `O=C(COc1ccc2c(c1)OCO2)Nc1cccc(F)c1` was 8.26 µM (active); that for `O=C(Nc1ccc(SC(F)(F)F)cc1)c1ccccn1` was 0.369 µM (active).
Under `COc1cc(/C=N/NC(=O)c2cccs2)ccc1O` stands 10.4 µM (active); under `CC(=O)Nc1ccc(/C=N/NC(=O)c2cccs2)cc1`, 5.85 µM (active); under `CSc1ccc(/C=N/NC(=O)c2cccs2)cc1`, 1.31 µM (active).
For `Cc1ccc(/C=N/NC(=O)c2cccs2)s1`, the Potency is 7.36 µM (active).
For the molecule `COc1ccccc1NC(=O)COc1ccc(CO)cc1Cl`, the Potency was 5.85 µM (active).
Under `O=[N+]([O-])c1cccnc1NCCc1ccccc1` stands 5.21 µM (active); under `COc1cccc(-c2cc(C(=O)N3C(C)CCCC3C)no2)c1` (stereo not drawn), 3.29 µM (active); under `O=C(Nc1cccnc1Cl)c1cc(-c2cccc(O)c2)on1`, 18.5 µM (active).
For `Nc1cc([N+](=O)[O-])cc2oc(-c3ccccc3)cc12`, the Potency was 14.7 µM (active).
The value for `COc1ccc2cc(-c3ccccc3)ncc2c1` was 0.369 µM (active).
The value for `O=C(N/N=C/c1ccc2c(c1)OCO2)c1cccs1` was 1.65 µM (active); that for `Cc1cccc(-c2noc(-c3ccc(Cl)cc3[N+](=O)[O-])n2)c1` was 1.17 µM (active); that for `CC(=O)COc1ccc2c3c(c(=O)oc2c1C)CCCCC3` was 3.29 µM (active).
Under `COc1ccc(-c2noc(-c3cccnc3)n2)cc1OC` stands 6.56 µM (active); under `CCOC(=O)c1cc(C(=O)Nc2ccc(C)c(F)c2)nn1C`, 4.65 µM (active); under `CS(=O)(=O)Nc1ccc(C2=NN(S(C)(=O)=O)C(c3ccc4c(c3)OCO4)C2)cc1` (stereo not drawn), 4.65 µM (active).
In the case of `Cc1ccc(/C=N/NC(=O)c2ccoc2C)o1`, the Potency was 16.5 µM (active).
Regarding `OC1CCCN(c2c3c(nc4cc(-c5cccc(F)c5)nn24)CCCC3)C1` (stereo not drawn), the Potency was 2.07 µM (active).
Under `Cc1nnc(SCc2ccccc2Cl)c2cc3occc3n12` stands 11.7 µM (active); under `COc1ccc(-c2nc(-c3cccnc3)no2)cc1`, 0.826 µM (active).
Under `CCCn1c(C)cc(/C=C(\C#N)C(=O)OCC(=O)Nc2cc(OC)c(OC)c(OC)c2)c1C` stands 16.5 µM (active); under `COc1ccc(NC(=O)c2coc3ccccc23)cc1OC`, 9.27 µM (active); under `Cc1cccc(/C=N\Nc2cn[nH]c(=O)c2Cl)c1`, 18.5 µM (active).
Under `O=C(N/N=C\C=C\c1ccco1)c1cc(-c2ccc3ccccc3c2)n[nH]1` stands 4.14 µM (active); under `CCNC(=S)/N=C(\N)Nc1nc(C)c2cc(C)ccc2n1`, 5.85 µM (active); under `COc1ccccc1Nc1ccc(Nc2ccccc2OC)nn1`, 7.36 µM (active).
On to `Clc1ccc(-c2nc3ccncc3[nH]2)cc1`, for which the Potency is 7.36 µM (active).
The value for `COc1ccc(-c2nc(-c3cccnc3)no2)cc1OC` was 16.5 µM (active); that for `O=[N+]([O-])c1ccc2nc(SCc3cn4ccccc4n3)[nH]c2c1` was 18.5 µM (active).
The value for `COc1cccc(-c2cc(C(=O)NC3CCCCC3)no2)c1` was 2.07 µM (active); that for `CC(=O)Nc1nc(-c2ccc(Cl)cc2)ns1` was 1.85 µM (active).
The value for `Cc1nc2ccc(NC(=O)c3ccccc3)cc2s1` was 5.85 µM (active); that for `c1ccn(-c2ccc(-c3ccn[nH]3)cc2)c1` was 6.56 µM (active).
